Assay: inhibition of PEG-3 promoter-driven reporter – cell-based, HeLa, luciferase, CREF/GAPDH counter-screen panel, dose response (AID 624167)
Conditions: CREF/GAPDH counter-screens; run 2, dose range 1, at 100 µM (top of the series)

Row | Structure (SMILES) | inhibition [%]
1 | COC(=O)C1C=CC(OC2OC(COC(C)=O)C(OC(C)=O)C(OC(C)=O)C2OC(C)=O)n2c(=O)n(-c3ccccc3)c(=O)n21 (stereo not drawn) | 84.2
2 | COc1ccc(-n2c(O)c(/C=N/Nc3nc(C)cc(C)n3)c3ccccc3c2=O)cc1OC | -21.1
3 | O=C(CNc1ccccc1)N/N=C/c1c(O)ccc2ccccc12 | 63.7
4 | CCc1ccc(/C=C2\SC(=S)N(CCCC(=O)Nc3ccccn3)C2=O)cc1 | 25.6
5 | O=C(N/N=C\c1c(O)ccc2ccccc12)c1cncc(Br)c1 | 72.8
6 | O=[N+]([O-])c1nn(-c2ccc3c(c2)OCCO3)n(O)c1=Nc1ccc(Cl)cc1 | 80.8
7 | CCCC(=O)NC(c1ccc(C(C)C)cc1)c1ccc2cccnc2c1O (stereo not drawn) | 45.7
8 | Cc1ccc(OCC(=O)c2cc(C)n(-c3ccccc3)c2C)c([N+](=O)[O-])n1 | 65.4
9 | CN(C)CC1CCC/C(=C\c2ccc(OC(=O)c3ccc(Cl)cc3)cc2)C1=O (stereo not drawn) | 84.9
10 | Clc1ccccc1/C=C/c1nc(-c2ccccn2)no1 | 96.2
11 | NS(=O)(=O)c1ccc(CCNc2nn3c(-c4ccc(F)c(Cl)c4)cnc3s2)cc1 | 75.5
12 | Cc1cc(NC(c2ccc(Cl)cc2)c2ccc3cccnc3c2O)no1 (stereo not drawn) | 55.8
13 | CCC(=O)NC(c1ccc(C)cc1)c1ccc2cccnc2c1O (stereo not drawn) | 53.6
14 | Oc1[nH]c2ccc(Br)cc2c1N=NC(=S)N1CCOCC1 | 63.5
15 | CN(C(=O)COC(=O)/C=C/c1cccc([N+](=O)[O-])c1)C1CCS(=O)(=O)C1 (stereo not drawn) | -31.8
16 | CC(C)(C)c1ccc(Cn2c(=O)cnc3ccccc32)cc1 | 96.6
17 | CS(=O)(=O)Nc1cccc(NC(=O)C2Cc3c(-c4ccccc4)ccnc3O2)c1 (stereo not drawn) | 54.2

Row | Structure (SMILES) | inhibition [%]
18 | COc1cc(C(=O)N/N=C(\c2ccccc2)c2ccccn2)cc(OC)c1OC | 11.7
19 | CCCn1nc(C(=O)Nc2nc(-c3ccccn3)cs2)c2ccccc2c1=O | 37.9
20 | CC(=O)c1sc2c(c1OC(=O)c1ccc(Cl)cc1Cl)c(=O)n(-c1ccccc1)c(=S)n2-c1ccccc1 | 79.3
21 | Cc1cc(C(=O)Nc2cccc(C(=O)O)c2)oc1C | 92.8
22 | C=CCc1cccc(/C=N/NC(=O)C(C)Nc2cccc(C)c2)c1O (stereo not drawn) | 5.69
23 | COc1ccc(Nc2ncnc3ccc(Br)cc23)c(OC)c1 | 93.7
24 | CC(C)(C)c1ccc(Oc2ccc(N)cc2)cc1 | 95.6
25 | CCCC(=O)NC(c1ccc(Cl)cc1)c1ccc2cccnc2c1O (stereo not drawn) | 70.1
26 | COc1ccc(NC(=O)c2cc(-c3ccccn3)nc3ccccc23)cc1S(=O)(=O)N(C)C | 60.4
27 | CCCC(=O)NC(c1ccc(N(C)C)cc1)c1ccc2cccnc2c1O (stereo not drawn) | 27.1
28 | COc1ccc2c(c1)c(=Cc1ccc(N(C)C)cc1)c1cc(-c3ccccc3)[n+](C)n12 | 99.9
29 | Cc1ccc(C)c(S(=O)(=O)N2CCN(c3ncnc4sccc34)CC2)c1 | 61.2
30 | CN1CCC2(CC1)N=C(c1ccc(F)cc1)C(=S)N2C(=O)c1ccc(C(C)(C)C)cc1 | 97.8
31 | O=C(CCSc1nc2ccccc2s1)N/N=C/c1c(O)ccc2ccccc12 | 0.467
32 | COc1cccc2c1C(=O)c1c(O)c3c(c(O)c1C2=O)CC(O)(C(C)=NNC(=O)c1ccc(Cl)c(Cl)c1)CC3OC1CC(N)C(O)C(C)O1 (stereo not drawn) | 99.4
33 | Nc1nonc1-n1nnc(C(=O)N/N=C/c2cc(Br)ccc2O)c1CNc1ccccc1 | 66.5
